{
  "source": "the supplement of paper PMC11219838",
  "note": "Values without a mark were called inactive.",
  "data": [
    {"system": "Caenorhabditis elegans L1 (N2)", "assay": "survival and reproduction score of C. elegans L1 (0: 0-10 living worms, 1: 11-20, 2: 21-50, 3: >50, 4: overgrown) (score 0-4); higher = more worms, less nematicidal, active = 1 or less; extreme values may be limits of the assay", "conditions": "60 µM; 6 days; temperature: 20 °C", "how_it_was_run": "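About 20 synchronized C. elegans N2 L1s were added per 96-well well with E. coli HB101 in liquid NGM, and compound was pinned to 60 µM final (0.6% v/v DMSO). Sealed plates were shaken at 200 rpm for 6 days at 20 °C. Survival and reproduction were scored under a dissection microscope as an ordinal score of living worms per well. The scale ran 0 (0–10 worms) to 4 (overgrown, starved), and two biological replicates were averaged.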", "values": [
      {"compound": "Cn1c(SCc2cccc(F)c2)nnc1-c1ccco1", "survival and reproduction score": 4},
      {"compound": "COc1ccc(-c2nc(-c3ccc(Cl)cc3)no2)cc1", "survival and reproduction score": 4},
      {"compound": "COc1cccc(-c2nnc(SCC(=O)NC3CCCCC3)o2)c1", "survival and reproduction score": 4},
      {"compound": "Brc1cccc(-c2nnc(SCc3ccccc3)o2)c1", "survival and reproduction score": 4},
      {"compound": "C(=C\\c1ccccc1)/CSc1nnc(-c2ccncc2)o1", "survival and reproduction score": 4},
      {"compound": "O=C(CSc1nnc(-c2ccccc2)o1)Nc1cccc(Cl)c1", "survival and reproduction score": 4},
      {"compound": "Brc1ccc(-c2nnc(SCc3ccccc3)o2)cc1", "survival and reproduction score": 4},
      {"compound": "Cc1ccccc1OCc1nc(-c2ccc3c(c2)OCO3)no1", "survival and reproduction score": 4},
      {"compound": "Clc1ccccc1-c1noc(COc2ccc(Br)cc2)n1", "survival and reproduction score": 4},
      {"compound": "O=C(c1ccccc1-c1nc(-c2ccccc2Cl)no1)N1CCCCC1", "survival and reproduction score": 4},
      {"compound": "CC(Sc1nnc(-c2cccnc2)o1)C(=O)c1ccccc1", "note": "(stereo not drawn)", "survival and reproduction score": 4},
      {"compound": "Cc1ccc(-c2noc(COc3ccc(Cl)cc3)n2)cc1", "survival and reproduction score": 4},
      {"compound": "Clc1ccccc1CSc1nnc(-c2ccncc2)o1", "survival and reproduction score": 4},
      {"compound": "Cc1ccc(-c2nnc(SCC(=O)Nc3c(C)cc(C)cc3C)o2)cc1", "survival and reproduction score": 4},
      {"compound": "O=C(CSc1nnc(-c2ccc(Cl)cc2)o1)c1ccccc1", "survival and reproduction score": 4},
      {"compound": "Brc1ccc(-c2noc(COc3ccc4c(c3)OCO4)n2)cc1", "survival and reproduction score": 4},
      {"compound": "CC(C)(C)c1ccc(-c2noc(COc3ccccc3)n2)cc1", "survival and reproduction score": 4},
      {"compound": "Cc1ccccc1-c1nc(-c2cccc(NC(=O)c3cccs3)c2)no1", "survival and reproduction score": 4},
      {"compound": "Cc1cc(OCc2nc(-c3ccncc3)no2)ccc1Br", "survival and reproduction score": 4},
      {"compound": "O=C(CSc1nnc(-c2ccccc2)o1)NC1CC2CCC1C2", "note": "(stereo not drawn)", "survival and reproduction score": 4},
      {"compound": "COc1ccc(-c2noc(-c3ccc(C)cc3Cl)n2)cc1", "survival and reproduction score": 4},
      {"compound": "O=C(CSc1nnc(-c2cccc(Br)c2)o1)c1ccc2c(c1)CCCC2", "survival and reproduction score": 4},
      {"compound": "COc1ccc(-c2nnc(SCC(=O)Nc3ccc(Br)cc3C(C)C)o2)cc1", "survival and reproduction score": 4},
      {"compound": "O=C(CSc1nnc(-c2ccccc2)o1)Nc1cccc(Br)c1", "survival and reproduction score": 4},
      {"compound": "CC(Oc1ccccc1)c1nc(-c2cccnc2)no1", "note": "(stereo not drawn)", "survival and reproduction score": 4},
      {"compound": "COc1ccc(-c2nnc(SCc3ccccc3C)o2)cc1", "survival and reproduction score": 4},
      {"compound": "Cc1ccc(SCc2nc(-c3ccc(C)cc3)no2)cc1", "survival and reproduction score": 4},
      {"compound": "c1coc(-c2nc(-c3cccs3)no2)c1", "survival and reproduction score": "0 (active)"},
      {"compound": "Fc1ccccc1OCc1nc(-c2ccc(Cl)cc2)no1", "survival and reproduction score": 4},
      {"compound": "CC1CCN(C(=O)CSc2nnc(-c3cccc(Cl)c3)o2)CC1", "survival and reproduction score": 4},
      {"compound": "O=C(CSc1nnc(-c2ccccc2)o1)c1ccc(Br)cc1", "survival and reproduction score": 4},
      {"compound": "Cc1cccc(-c2nc(-c3ccc(Br)cc3)no2)c1", "survival and reproduction score": "0 (active)"},
      {"compound": "O=C(CSc1nnc(-c2ccco2)o1)Nc1cccc(C(F)(F)F)c1", "survival and reproduction score": 4},
      {"compound": "Cc1ccc(C)c(OCc2nc(-c3ccccc3Cl)no2)c1", "survival and reproduction score": 4},
      {"compound": "COc1ccc(-c2noc(-c3ccccc3C(=O)Nc3cccc(C)c3C)n2)cc1", "survival and reproduction score": 4},
      {"compound": "Clc1ccc(SCc2nc(-c3ccccn3)no2)cc1", "survival and reproduction score": "0.5 (active)"},
      {"compound": "CCOc1ccccc1-c1nc(-c2ccc(NC(=O)c3ccncc3)cc2)no1", "survival and reproduction score": 4},
      {"compound": "CCOc1ccc(NC(=O)CSc2nnc(-c3ccncc3)o2)cc1", "survival and reproduction score": 4}
    ]}
  ]
}
